Data published in PubChem BioAssay.
Results filed as inconclusive are left out. For some assays here: Measured potencies and affinities stand elsewhere. Calls of active or inactive are those of the source. Unless noted, how the calls were made is not given here.

Key:
[1] = antimalarial activity against Dd2 strain (AID 2302;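 active means growth inhibition above 50% at the single 2 µM test dose, taken to imply half-maximal potency below 2 µM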;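 further: 0% = DMSO untreated growth and 100% = chloroquine plus artemisinin killed control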); conditions: P. falciparum Dd2 in RBCs, LDH growth readout, 72 h; at 2 µM; active compounds read high
[2] = HepG2 cytotoxicity, primary screen, cytotoxicity control for P. falciparum antimalarial project, cell-based, ATP luminescence (AID 2303;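 active means inhibition above 50%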;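 further: 0% = DMSO wells and 100% = digitonin-killed cells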); conditions: HepG2 viability, 24-48 h, at 10 µM, active compounds read high
[3] = biological target: L-lactate dehydrogenase (Plasmodium falciparum (isolate CDC / Honduras)) (UniProt Q27743); experiment: PfLDH activity inhibition – cell lysate, 3D7 strain, counter-screen for P. falciparum growth inhibition project (AID 2304);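 further: 0% = vehicle and 100% = reference inhibitor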; conditions: P. falciparum 3D7 crude extract, LDH APAD/NBT absorbance; at 2 µM; active compounds read high
Sequence of L-lactate dehydrogenase (Plasmodium falciparum (isolate CDC / Honduras)) (Q27743 whole entry, looked up): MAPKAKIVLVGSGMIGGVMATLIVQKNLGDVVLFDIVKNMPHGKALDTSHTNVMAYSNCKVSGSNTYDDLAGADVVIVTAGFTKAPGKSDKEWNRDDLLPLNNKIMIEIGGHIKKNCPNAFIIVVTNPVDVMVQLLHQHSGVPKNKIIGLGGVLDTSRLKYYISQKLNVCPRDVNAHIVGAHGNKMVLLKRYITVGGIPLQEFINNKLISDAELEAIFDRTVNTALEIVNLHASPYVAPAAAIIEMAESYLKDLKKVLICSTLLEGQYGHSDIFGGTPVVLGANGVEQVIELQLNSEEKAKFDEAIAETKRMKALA

[4] = inhibition of 3D7 malaria parasite growth – strain 3D7 (AID 2306);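 further: 0% = DMSO wells and 100% = chloroquine plus artemisinin control wells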; conditions: P. falciparum 3D7 erythrocytic growth, LDH absorbance, 72 h; at 2 µM; active compounds read high
[5] = biological target: Plasmodium falciparum protein kinase 6 (PK6, PF3D7_1337100) (UniProt Q8IDW1); experiment: PfPK6 kinase inhibitors, biochemical, TCAMS library (AID 1159586); conditions: recombinant PfPK6, Kinase-Glo ATP depletion luminescence
Sequence of Plasmodium falciparum protein kinase 6 (PK6, PF3D7_1337100) (Q8IDW1 1-305): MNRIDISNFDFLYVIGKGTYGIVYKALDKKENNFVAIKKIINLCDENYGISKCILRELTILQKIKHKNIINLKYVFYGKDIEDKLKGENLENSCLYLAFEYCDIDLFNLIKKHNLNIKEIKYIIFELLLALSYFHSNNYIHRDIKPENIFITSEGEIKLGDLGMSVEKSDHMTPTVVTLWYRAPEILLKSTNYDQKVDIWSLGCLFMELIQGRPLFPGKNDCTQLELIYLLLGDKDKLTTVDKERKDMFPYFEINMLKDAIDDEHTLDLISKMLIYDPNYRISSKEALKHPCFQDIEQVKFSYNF

[6] = biological target: Protein kinase 7 (PK7), Plasmodium falciparum 3D7 (PF3D7_0213400) (UniProt Q7YTF7); experiment: inhibition of Plasmodium PK7 catalytic activity – biochemical, TCAMS antimalarial set, Kinase-Glo luminescence (AID 1159587); conditions: recombinant PfPK7, Kinase-Glo ATP depletion luminescence
Sequence of Protein kinase 7 (PK7), Plasmodium falciparum 3D7 (PF3D7_0213400) (Q7YTF7 1-343): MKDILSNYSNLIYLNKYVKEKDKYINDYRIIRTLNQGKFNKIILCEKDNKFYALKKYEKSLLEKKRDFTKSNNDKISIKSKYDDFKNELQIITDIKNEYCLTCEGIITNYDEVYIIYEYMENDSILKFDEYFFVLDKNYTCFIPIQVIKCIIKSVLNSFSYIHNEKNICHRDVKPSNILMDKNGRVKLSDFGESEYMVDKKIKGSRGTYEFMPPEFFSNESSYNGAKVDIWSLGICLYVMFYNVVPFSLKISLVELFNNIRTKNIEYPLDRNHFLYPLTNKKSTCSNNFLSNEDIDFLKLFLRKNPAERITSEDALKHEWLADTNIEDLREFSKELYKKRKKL

[7] = biological target: Calcium-dependent protein kinase 4 (Plasmodium falciparum (isolate 3D7)) (UniProt Q8IBS5); experiment: PfCDPK4 kinase inhibitors, biochemical, TCAMS library (AID 1159588; cut-off not given, nearly all actives have IC50 up to about 0.91 µM); conditions: recombinant PfCDPK4, Kinase-Glo ATP depletion luminescence
Sequence of Calcium-dependent protein kinase 4 (Plasmodium falciparum (isolate 3D7)) (Q8IBS5 whole entry, looked up): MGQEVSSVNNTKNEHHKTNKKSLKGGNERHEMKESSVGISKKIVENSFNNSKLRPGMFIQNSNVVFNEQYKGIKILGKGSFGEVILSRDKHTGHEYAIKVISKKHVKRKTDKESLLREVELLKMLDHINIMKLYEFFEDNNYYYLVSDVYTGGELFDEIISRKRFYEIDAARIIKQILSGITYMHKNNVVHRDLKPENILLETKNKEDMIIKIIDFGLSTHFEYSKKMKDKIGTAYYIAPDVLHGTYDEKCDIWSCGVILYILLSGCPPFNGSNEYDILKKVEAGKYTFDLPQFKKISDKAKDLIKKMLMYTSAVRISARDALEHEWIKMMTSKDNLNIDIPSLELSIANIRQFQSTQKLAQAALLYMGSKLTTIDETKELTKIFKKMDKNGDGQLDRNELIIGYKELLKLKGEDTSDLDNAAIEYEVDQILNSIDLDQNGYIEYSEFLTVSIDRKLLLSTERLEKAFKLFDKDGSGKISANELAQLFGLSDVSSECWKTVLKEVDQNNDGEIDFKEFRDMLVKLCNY

[8] = system: Aerobactin synthetase IucA (Klebsiella pneumoniae); experiment: IucA aerobactin synthetase inhibitors, biochemical, Tocris library, absorbance (AID 1345561); conditions: purified IucA enzyme assay, absorbance (OD) read-out; active compounds read low;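 tested at 8 µM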;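 further: 100% = enzyme without compound and 0% = no enzyme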
[9] = growth inhibition of DIPG glioma cells, dose response, cell-based, SU-DIPG-XIII, MIPE4.0, CellTiter-Glo, qHTS (AID 1347061; cut-off not given, nearly all actives have AC50 up to about 37 µM;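 further: cells exposed to compound for 48 hours before readout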); conditions: SU-DIPG-XIII viability, CellTiter-Glo ATP luminescence
[10] = growth inhibition of DIPG glioma cells, dose response, cell-based, SU-DIPG-IV, MIPE4.0, CellTiter-Glo, qHTS (AID 1347063; cut-off not given, nearly all actives have AC50 up to about 30 µM;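 further: compound exposure lasted 48 hours before the viability readout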); conditions: SU-DIPG-IV viability, CellTiter-Glo ATP luminescence
[11] = biological target: NAD(+) hydrolase SARM1 (Homo sapiens) (UniProt Q6SZW1); experiment: SARM1 TIR NADase inhibitors, cell lysate, NAD-Glo luminescence (AID 1508614;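 active means compound whose remaining NAD level is above about 45 nM, limit read from the data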;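 further: higher remaining NAD means stronger inhibition of SARM1 NADase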); conditions: SAM-TIR HEK293T lysate NADase, at 1 µM, active compounds read high
Sequence of NAD(+) hydrolase SARM1 (Homo sapiens) (Q6SZW1 whole entry, looked up): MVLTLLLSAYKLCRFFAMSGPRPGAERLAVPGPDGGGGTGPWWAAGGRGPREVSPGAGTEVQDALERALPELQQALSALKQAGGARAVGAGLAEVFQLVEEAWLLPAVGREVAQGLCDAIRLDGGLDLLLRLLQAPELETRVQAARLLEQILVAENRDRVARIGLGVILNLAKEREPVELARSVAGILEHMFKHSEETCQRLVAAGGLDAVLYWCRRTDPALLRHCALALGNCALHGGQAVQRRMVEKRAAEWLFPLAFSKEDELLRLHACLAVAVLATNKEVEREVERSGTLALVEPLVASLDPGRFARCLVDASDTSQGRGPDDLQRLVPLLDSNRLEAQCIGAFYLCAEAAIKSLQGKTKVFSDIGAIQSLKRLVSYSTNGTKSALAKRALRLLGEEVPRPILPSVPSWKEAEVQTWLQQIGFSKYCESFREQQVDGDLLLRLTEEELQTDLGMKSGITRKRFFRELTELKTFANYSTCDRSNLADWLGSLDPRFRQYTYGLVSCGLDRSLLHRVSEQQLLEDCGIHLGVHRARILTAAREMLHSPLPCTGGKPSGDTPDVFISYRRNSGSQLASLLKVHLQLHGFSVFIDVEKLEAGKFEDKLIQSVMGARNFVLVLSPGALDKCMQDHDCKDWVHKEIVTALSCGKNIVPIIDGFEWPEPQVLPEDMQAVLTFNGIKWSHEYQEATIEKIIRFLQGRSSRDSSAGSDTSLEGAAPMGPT

[12] = viability rescue of complex I mutant cybrids, primary screen, cell-based, galactose medium, ATP luminescence (AID 1645843;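 active means z-score of at least 1.8 in each of two replicates, scored against plate mean and spread of sample wells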;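 further: positive z means more ATP and so rescue of galactose-driven cybrid death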); conditions: complex I mutant cybrid cells, 72 h, active compounds read high

COCCNCc1cccc(-c2ccc(CN(C(=O)NC3CCCCC3)C3CCN(Cc4ccccc4)CC3)cc2)c1
inactive: growth inhibition [1] 31% | inhibition [2] 32% | inhibition [3] 6% | outcome [5] | outcome [6] | outcome [7]
active: growth inhibition [4] 101%

COC(=O)c1ccc(CC(C)NCC(O)c2ccc(F)c(Cl)c2)cc1 (stereo not given)
active: growth inhibition [1] 78% | growth inhibition [4] 98%
inactive: inhibition [2] -4% | inhibition [3] -7% | outcome [5] | outcome [6] | outcome [7]

COc1ccc(C(=O)c2ccc3[nH]cc(C4=CCN(C)CC4)c3c2)cc1
active: growth inhibition [1] 55% | growth inhibition [4] 88%
inactive: inhibition [3] 4% | outcome [5] | outcome [6] | outcome [7]

O=C(Cc1cc(=O)oc2cc(O)ccc12)N1CCC(CN2CCC(c3c[nH]c4ccccc34)CC2)CC1
active: growth inhibition [4] 94%
inactive: growth inhibition [1] -11% | inhibition [2] 1% | inhibition [3] 3% | outcome [5] | outcome [6] | outcome [7]

CC[C@H]1CN2CC[C@H]1C[C@H]2[C@@H](O)c1cc(OCCCN(C)C)nc2ccc(OC)cc12
active: growth inhibition [4] 99%
inactive: growth inhibition [1] 8% | inhibition [2] -7% | inhibition [3] -2% | outcome [5] | outcome [6] | outcome [7]

Cc1nc(-c2ccc(-c3ccc(C(=O)Nc4ccc5c(c4)C4(CCNCC4)CO5)cc3)c(C)c2)no1
active: growth inhibition [4] 90%
inactive: growth inhibition [1] 15% | inhibition [2] 37% | inhibition [3] -3% | outcome [5] | outcome [6] | outcome [7]

CC[C@H]1CN2CC[C@@H]1C[C@H]2[C@H](O)c1cc(N2CCSCC2)nc2ccc(OC)cc12
active: growth inhibition [1] 98% | growth inhibition [4] 99%
inactive: inhibition [2] 2% | inhibition [3] 1% | outcome [5] | outcome [6] | outcome [7]

O=c1c2ccccc2nc(C=Cc2ccc([N+](=O)[O-])cc2)n1-c1ccccn1
active: growth inhibition [1] 96% | growth inhibition [4] 98%
inactive: inhibition [2] 5% | inhibition [3] -1% | outcome [5] | outcome [6] | outcome [7]

NC(N)=NC(=O)Nc1ccc([N+](=O)[O-])c(Cl)c1
inactive: growth inhibition [1] 12% | inhibition [3] -10% | outcome [5] | outcome [6] | outcome [7]
active: growth inhibition [4] 90%

CC(C)CNCc1cccc(-c2cccc(CN(C(=O)NC3CCCCC3)C3CCN(Cc4ccccc4)CC3)c2)c1
active: growth inhibition [1] 87% | growth inhibition [4] 97%
inactive: inhibition [2] 32% | inhibition [3] 8% | outcome [5] | outcome [6] | outcome [7]

CCOC(=O)c1cncn1[C@H](C)c1ccccc1
inactive: remaining activity [8] 122% | outcome [9] | outcome [10] | remaining NAD [11] 10 nM | z-score [12] -0.35

CC(=O)Nc1ccc(CN2CCC(N(C)c3ccc(NC(=O)c4cccc(C)c4)cc3)CC2)cc1
inactive: inhibition [2] -7% | inhibition [3] -4% | outcome [5] | outcome [6] | outcome [7]
active: growth inhibition [1] 50% | growth inhibition [4] 91%
